SMN2 splice enh: increases expression of the SMN2 splice variant; Potency, µM (series often up to 46.1 µM), inactives show at the highest dose activity change, positive = activation, actives largely listed as activators; HEK293 SMN2-luciferase splicing reporter, luminescence, 30-36 h; AID 1458; hit rate 2.8% among 210,000; also: % of control where 0% means no effect; nearly all actives have a fitted effect of over 55% in size
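HEK293 cells carry an SMN2 […]–luciferase reporter in which exon 7 inclusion puts luciferase in frame. Cells were plated 10-12 h before compound addition, then incubated 30-36 h at 37C. ONE-Glo luminescence was read; sodium butyrate at 4.5 mM final served as control.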
FLuc modulator: firefly luciferase modulation, counter-screen for miR-21 project; hit rate 6.9% among 360,000; purified FLuc, Km substrates, luminescence inhibition; Potency, µM (highest dose often 57.5 µM), without a hit: at the highest dose activity change, negative = inhibition, actives largely listed as inhibitors;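 also: plate controls were vehicle for no effect and reference inhibitor for full effect; nearly all actives have a fitted effect of over 55% in size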
Target sequence (P08659 whole entry, looked up): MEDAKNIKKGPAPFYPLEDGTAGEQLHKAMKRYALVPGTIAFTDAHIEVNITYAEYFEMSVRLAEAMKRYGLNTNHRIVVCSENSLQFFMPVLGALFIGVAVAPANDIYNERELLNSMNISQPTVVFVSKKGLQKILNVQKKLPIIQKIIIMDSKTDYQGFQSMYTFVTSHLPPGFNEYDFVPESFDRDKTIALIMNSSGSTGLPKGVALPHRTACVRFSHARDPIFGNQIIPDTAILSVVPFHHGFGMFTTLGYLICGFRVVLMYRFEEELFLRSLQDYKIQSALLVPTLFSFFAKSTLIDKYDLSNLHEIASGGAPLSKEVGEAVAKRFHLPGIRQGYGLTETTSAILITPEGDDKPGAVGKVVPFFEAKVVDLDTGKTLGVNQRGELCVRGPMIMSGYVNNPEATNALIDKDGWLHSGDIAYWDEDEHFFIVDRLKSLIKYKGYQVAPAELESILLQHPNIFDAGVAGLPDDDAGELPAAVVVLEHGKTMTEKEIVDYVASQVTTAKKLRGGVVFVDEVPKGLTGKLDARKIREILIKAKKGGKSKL
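Biochemical qHTS of compounds, final roughly 60 µM downward over six points, against 10 nM purified firefly luciferase using Km concentrations of substrates (10 uM D-luciferin, 10 uM ATP) in Tris acetate pH 7.5 buffer; luminescence output.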
ELG1 genotox: genotoxicity induction in ELG1-luciferase HEK293T cells; Potency, µM (highest dose often 46 µM), for the others: top-dose activity change, positive = activation, actives largely listed as activators; HEK293T ELG1-luciferase reporter, luminescence, 16 h; hit rate 1.3% among 330,000; also: % of control where 0% means no effect; nearly all actives have a fitted effect of over 60% in size
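Step 1: seed 2,000 HEK293T ELG1-luciferase cells per well. Step 2: add compound or DMSO, incubate 16 hr at 37 °C. Step 3: ONE-Glo, 30 min at room temperature, read luminescence.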
Luc counter: counter-screen: inhibitors of Kinase-Glo firefly luciferase; hit rate 0.28% among 200,000; Potency, µM (titrated, usually from 38.3 µM), for inactives: at the top dose activity change, negative = inhibition, most hits filed as inhibitors; AID 1379; Kinase-Glo luciferase, ATP luminescence, 8 min; also: % is scaled to controls: 0 for no effect and ±100 for the full control effect; nearly all actives have a fitted effect of over 60% in size
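Compound is pinned into ATP-containing buffer (10 uM ATP, imidazole pH 7.2, 7 mM MgCl2). Kinase-Glo luciferase reagent is then added. Light output is recorded following an 8-min room-temperature incubation.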
Rab9 promoter act: activates the Rab9 promoter; Huh7 Rab9 promoter-luciferase reporter, luminescence, 24 h; Potency, µM (doses to about 9.22 µM), inactives show top-dose activation, negative = inhibition, hits mostly activators; hit rate 2.8% among 320,000; AID 485297; also: % of control where 0% means no effect; nearly all actives have a fitted effect of over 60% in size
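Quantitative HTS format; Huh7 Rab9-luciferase reporter cells (1500/well) receive compound 2 h post-plating, incubate 24 h at 37 °C, then get luciferase reagent for 10 min before luminescence reading.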
NPC1 promoter act: activators of NPC1 promoter; Potency, µM (titrated, usually from 9.22 µM), without a hit: at the top dose activation, usual class: activators; AID 485313; Huh7 NPC1 promoter luciferase reporter, 24 h; hit rate 2.4% among 320,000; also: % of control where 0% means no effect; nearly all actives have a fitted effect of over 60% in size
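Luciferase expression driven by the NPC1 promoter was measured in stably transfected Huh7 cells after a 24 h compound incubation, using a luciferase reagent and a luminescence read.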
The depositor's hits bear a star; ? = inconclusive; . = no result given; [ ] = dose if it differs, or a comment. An excerpt weighted towards active compounds, which were near 7.5% of everything screened. Calls follow the shape of the dose curve; as a rule, active = well fitted curve in the direction sought with a large enough effect; inconclusive = small, poorly fitted or top-dose-only effect, or another doubt; inactive = no such curve, though single readings can be large; an effect the other way counts as inactive or inconclusive. Potency is read from the fitted curve at half-maximal effect.

SMILES | SMN2 splice enh | FLuc modulator | ELG1 genotox | Luc counter | Rab9 promoter act | NPC1 promoter act
CCN1CCN(Cc2c(O)ccc3c2O/C(=C\C=C\c2ccccc2)C3=O)CC1 | -23.6% | 10.7µM* | 0.0% | 3.4% | 7.2% | 6.1%
CC(C)(C)C(=O)Nc1nnc2n1CCS2 | . | 0.1% | . | . | . | .
Cc1ccc(C(=O)Nc2ccc(S(=O)(=O)NC3=NCCCCC3)cc2)c(C)c1 | . | 12µM* | -1.0% | . | -1.2% | -0.8%
Cc1ccc(-c2cc(C(F)(F)F)n3ncc(-c4ccccc4)c3n2)cc1 | 11.6% | -0.3% | . | . | . | .
CCc1nnc2c(NCc3cccc(OC)c3)nc3ccccc3n12 | 3.2% | -4.3% | . | . | . | .
CCOc1ccc2nc(NC(=S)NCc3ccccc3)sc2c1 | -7.6% | -12.5% | 14.4% | -3.1% | 12.3% | 9.1%
O=C(O)CSc1nc2ccc(C(=O)c3ccccc3)cc2[nH]1 | . | ? | -1.3% | . | -0.3% | -2.0%
Cc1cc(C(=O)OCC(=O)Nc2ccccc2C(F)(F)F)on1 | . | . | 5.2% | . | . | .
c1ccc(CSc2ccc(-c3ccco3)nn2)cc1 | 12.6µM* | 2.39µM* | 8.2µM* | -6.2% | 1.78µM* | 3.98µM*
CN1CCN(CCCBr)CC1 | 0.9%[9.22 µM] | . | . | -3.0%[7.66 µM] | . | .
Cc1[nH]n(-c2ccccc2)c(=O)c1/C=N/NC(=O)c1ccc(O)cc1O | . | 2.13µM* | ? | . | 10.6% | 19.3%
COc1cc(Cl)ccc1OCc1cc(C(=O)NC(C)Cc2cnccn2)no1 (stereo not drawn) | . | 6.75µM* | ? | . | 1.12µM* | 2.51µM*
Cc1cccc(C2Nc3cccc4cccc(c34)N2)c1 | . | 21.3µM* | -0.1% | . | 10.7% | ?
COc1ccc(NC(=S)Nc2cnc3ccccc3c2)c(OC)c1 | -0.2% | 6.01µM* | -0.3% | 3.2% | -4.1% | 1.4%
COc1cc(Cl)ccc1OCc1cc(C(=O)NCC(C)c2ccccc2)no1 (stereo not drawn) | . | 21.3µM* | -2.3% | . | 2.0% | -2.0%
CCC(CC)C(=O)Nc1nnc(S(=O)(=O)N(C)c2cc(C)cc(C)c2)s1 | . | -13.4% | . | . | . | .
COc1ccc2nc(NC(=O)c3ccccc3-c3ccccc3C(=O)O)sc2c1 | -1.4% | ? | 6.2% | 1.5% | -12.1% | -1.5%
O=C(/C=C/c1cccs1)Nc1cccc(NC(=O)/C=C/c2cccs2)n1 | 7.08µM* | 1.9µM* | -2.8% | -2.3% | ? | ?
CCCCCCCCN[C@@H](C)[C@H](O)c1ccc(SC(C)C)cc1 | 5.0%[20.6 µM] | . | . | 3.8%[17.1 µM] | . | .
O=C(O)c1ccccc1C(=O)Nc1ccccn1 | -5.2% | 3.2% | 6.4% | 2.0% | 5.2% | -8.2%
CCn1nc(NS(=O)(=O)c2ccc([N+](=O)[O-])cc2)c2cc3ccccc3nc21 | . | -14.7% | -1.1% | . | -0.1% | -5.7%
O=C(O)c1cc(N/N=C/c2ccc(-c3ccccc3)cc2)ccc1Cl | . | 0.757µM* | 0.461µM* | . | 0.1µM* | 0.0891µM*
CCOc1ccccc1C(=O)Nc1nccs1 | -1.5% | -6.4% | 2.6% | 1.3% | -1.1% | 0.9%
CCCC(=O)N/N=C1\CS(=O)(=O)N(C)c2ccsc21 | -13.4% | -0.1% | 0.7% | 3.9% | 0.2% | 7.2%
N[C@@H](Cn1cc(I)c(=O)n(Cc2ccc(C(=O)O)cc2)c1=O)C(=O)O | . | . | . | -0.3% | . | .
SMILES | SMN2 splice enh | FLuc modulator | ELG1 genotox | Luc counter | Rab9 promoter act | NPC1 promoter act
O=C(NNC(=O)c1ccc(-c2ccc([N+](=O)[O-])cc2)o1)c1ccncc1 | . | . | 5.3% | . | 4.9% | -1.8%
Cc1cc(C(=O)CN2C(=O)c3ccccc3S2(=O)=O)c(C)n1CC1CCCO1 (stereo not drawn) | -68.0% | 7.57µM* | -17.6% | 0.1% | -42.1% | -47.9%
COCC(=O)N1CCc2nc(-c3ccc(OC)cc3C)c3c(c2C1)CO[C@@H](c1ccccc1)C3 | -1.6%[9.22 µM] | . | . | -2.4%[7.66 µM] | . | .
O=C(Nc1cc(Cl)ccc1Cl)c1ccco1 | . | -1.2% | 2.6% | . | 2.5% | -1.6%
c1ccc(-c2cn3c(n2)SCC3)cc1 | 22.2% | ? | 7.8% | -3.7% | 21.0% | 17.2%
CCn1cc(CNC(=O)c2cc(-c3ccc(C)c(C)c3)nc3ccccc23)c(C)n1 | 11.7% | 2.39µM* | . | . | . | .
Cc1ccc(OCn2c(=O)sc3ccccc32)cc1 | ? | 23.9µM* | 16.4µM* | -1.3% | ? | ?
N/C(=N\OC(=O)c1cccs1)c1cccc([N+](=O)[O-])c1 | 19.5% | 3.38µM* | ? | -5.3% | 26.3% | 21.3%
COc1ccc(NC(=O)/C(C#N)=C\c2ccc(-c3cccc(C(=O)O)c3C)o2)cc1 | . | 8.49µM* | -1.5% | . | 22.2% | 7.0%
CCCCc1nc2c(c3c1C[C@H](C)OC3)CN(C(=O)C1CCCCC1)CC2 | 14.7%[9.22 µM] | . | . | -0.7%[7.66 µM] | . | .
O=C(CCCc1cccs1)Nc1nc2c(s1)CCCC2 | 15.8µM* | 23.9µM* | ? | -1.1% | ? | ?
O=C(NC(=S)NC1CCCCCCCCCCC1)c1cccnc1 | 0.0% | 0.1% | 4.0% | -3.9% | 2.6% | -0.4%
Cc1ccnc(NC(=O)CC(NC(=O)c2ccccc2Cl)c2ccccc2)c1 (stereo not drawn) | . | 10.7µM* | 20.6µM* | . | -2.1% | -0.4%
C=CCOc1ccc(/C(O)=C2/C(=O)C(=O)N(CCCn3ccnc3)C2c2ccco2)cc1 (stereo not drawn) | 9.6% | -17.9% | 6.0% | -1.5% | ? | 16.3%
CCN(CCn1cccn1)C(=O)CCc1nnc(C2(c3ccc(Cl)cc3)CCC2)o1 | . | 16.9µM* | 17.7% | -2.5% | ? | 28.2%
C=CCOC(=O)N[C@H](/C(C(=O)OC)=C(\C)NCc1ccccc1)c1ccc2c(c1)OCO2 | 3.8% | . | . | -2.9% | . | .
O=C(OCC1OC(n2cc(Br)c(=O)[nH]c2=O)C(Br)C1O)c1ccccc1 (stereo not drawn) | . | 3.1% | -0.1% | . | 0.7% | 1.0%
CCC(Oc1ccccc1)C(=O)Nc1ccc(-c2nnc(-c3ccco3)o2)cc1 (stereo not drawn) | 11.2µM* | -11.5% | 11.0% | 3.8% | ? | ?
c1ccc2oc(-c3ccn[nH]3)cc2c1 | . | 8.49µM* | ? | . | 3.16µM* | 2.82µM*
O=C(CSc1nc2c([nH]c3ccccc32)c(=O)n1-c1ccc(F)cc1)N1CCc2ccccc21 | . | 0.3% | . | . | . | .
Cc1cccc(NS(=O)(=O)c2nnc(NC(=O)CC(C)C)s2)c1 | . | 1.2% | -1.8% | . | 0.0% | 0.2%
CCCCCCSC1=C(C#N)C(=O)NC2(CCCCC2)S1 | 19.1% | 23.9µM* | ? | 0.7% | -2.3% | 2.6%
Cc1ccc(Nc2c(-c3ccc(N4CCOCC4)cc3)nc3cccc(C)n23)cc1 | -3.7% | ? | . | . | . | .
Clc1ccc(-c2ccc(C=Nc3ccc(N4CCOCC4)cc3)o2)c(Cl)c1 | -22.9% | -19.6% | 1.9% | 0.5% | 0.4% | 0.8%
CCOC(=O)c1sc2nc3c(cc2c1N)COC(C(C)C)C3 (stereo not drawn) | -84.1% | 0.12µM* | 0.13µM* | -5.8% | ? | 0.794µM*
CC1CCC/C(=N/Nc2nc3ccccc3s2)C1 (stereo not drawn) | 11.2µM* | 0.849µM* | ? | -11.9% | 3.55µM* | 22.0%

Compound activity as filed in PubChem.
